Measured values as given in PubChem BioAssay AID504421 (National Center for Advancing Translational Sciences (NCATS), 2011).
This is one part of the list. The source made the active and inactive calls. Calls follow the shape of the full dose curve.

molecular target: Dual specificity protein kinase CLK4 (Homo sapiens) (UniProt Q9HAZ1); assay: Kinase Inhibition Study on Inhibitors of CDC-like Kinase 4 (Reaction Biology data): SAR round 2; details: Reaction Biology kinase assay, 10 uM ATP
Excerpt: NIH Molecular Libraries Probe Production Centers Network [MLPCN] NIH Chemical Genomics Center [NCGC] MLPCN Grant: 1R03MH084827-01 Assay Submitter (PI): Tom Misteli NCGC Assay Overview: Alternative splicing of pre-mRNAs plays a major role in the regulation of eukaryotic gene expression. Alternative splicing is now thought to be one of the primary reasons for the complexity of higher organisms leading to an average of three protein isoforms per gene. Aberrant splicing can lead to a number of diseases and is known to play a role in rare genetic diseases such as progeria syndrome. Hutchinson-Gilford Progeria Syndrome (HGPS) is a pediatric premature aging disease caused by a spontaneous mutation in the lamin A/C (LMNA) gene due to a single point mutation in the lamin A gene effecting 1 in 4 million people. To identify both specific splicing modulators of the lamin A gene as well as general splicing modulators, a cell-based HTS assay was developed using a minigene reporter system (AIDs, 1459 & 1487). […] This AID summarizes the characterization of lead compounds in Clk4.
All kinase reactions were performed using 10 uM ATP in the assay. 100% activity was taken from kinase reactions with DMSO alone (the vehicle used for compound stock solutions).

Dual specificity protein kinase CLK4 (Homo sapiens), sequence (Q9HAZ1 whole entry, looked up, canonical isoform): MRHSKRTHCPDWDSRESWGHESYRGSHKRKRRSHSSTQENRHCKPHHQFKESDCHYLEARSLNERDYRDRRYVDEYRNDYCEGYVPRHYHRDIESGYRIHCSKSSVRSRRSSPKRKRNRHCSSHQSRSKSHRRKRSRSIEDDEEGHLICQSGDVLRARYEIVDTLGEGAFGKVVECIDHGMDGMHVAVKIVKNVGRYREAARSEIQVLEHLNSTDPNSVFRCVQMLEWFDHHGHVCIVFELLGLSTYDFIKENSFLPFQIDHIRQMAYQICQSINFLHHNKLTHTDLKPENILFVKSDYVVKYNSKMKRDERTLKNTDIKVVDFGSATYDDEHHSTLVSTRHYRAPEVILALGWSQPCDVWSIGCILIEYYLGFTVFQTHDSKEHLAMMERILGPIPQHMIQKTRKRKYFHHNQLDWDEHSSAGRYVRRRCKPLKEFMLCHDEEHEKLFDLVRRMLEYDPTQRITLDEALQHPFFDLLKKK

Potency, active:
c1coc(CCNc2ncnc3ccc(-c4ccc5c(c4)OCO5)cc23)c1 42 nM
CC(Nc1ncnc2ccc(-c3ccc4c(c3)OCO4)cc12)c1ccco1 (centres undefined) 7600 nM
CN(Cc1cncn1C)c1ncnc2ccc(-c3ccc4c(c3)OCO4)cc12 507 nM
c1nc(N2CCOCC2)c2cc(-c3ccc4c(c3)OCO4)ccc2n1 135 nM
